Bioassay records: PubChem BioAssay, Johns Hopkins Ion Channel Center
KCNQ2 inh: KCNQ2 (rat) channel inhibition. O88943. CHO-K1 KCNQ2, FluxOR thallium flux, 20 min; hits give low values. B-score at 10 µM. 310,000 compounds, 1.1% hits;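 active means fluorescence ratio B-score at most minus 3 library SDs, with starting brightness B-score within 2 library SDs, cut at about -5.5 in these data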
KCNQ2 enhance: enhances the rat KCNQ2 potassium channel; O88943; CHO-K1 KCNQ2, FluxOR thallium flux fluorescence; hits give high values; B-score at 10 µM; 310,000 compounds, 0.54% hits; AID 2239;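 active means fluorescence ratio B-score at least 3 SD of library B-scores, with initial fluorescence B-score within 3 of them, cut at about 5.3 in these data; same plate scores as AID 2156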;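 further: B-score of peak minus minimum over baseline fluorescence ratio after K+ and Tl+ stimulus; positive B-score means potentiation of KCNQ2 with more thallium influx and brighter signal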
KCNQ2 inh conf: confirmation of rat KCNQ2 potassium channel inhibitors | KCNQ2-expressing cells, thallium flux, inhibition; hits give low values | AID 493025 | activity change, negative = inhibition, % at 10 µM | shares compounds with KCNQ2 inh | 1,000 compounds, 57% hits;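 further: 0% = vehicle wells and values are ratio percent relative to vehicle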
KCNQ1 spec: human KCNQ1 activity in KCNQ2 inhibitor specificity screen | KCNQ1-expressing cells, FluxOR thallium flux fluorescence; hits give low values | 1,000 compounds, 15% hits | activity change, negative = inhibition, % at 10 µM | shares compounds with KCNQ2 inh;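 active means activity change at least 3 SD of negative controls below their mean in both duplicate wells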;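 further: CHO cells stably transfected with KCNQ1 and depolarized by potassium stimulus; peak minus minimum fluorescence over baseline after thallium addition; 0% = vehicle negative control and -100% = blank without thallium stimulus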
Target sequence (P51787 whole entry, looked up): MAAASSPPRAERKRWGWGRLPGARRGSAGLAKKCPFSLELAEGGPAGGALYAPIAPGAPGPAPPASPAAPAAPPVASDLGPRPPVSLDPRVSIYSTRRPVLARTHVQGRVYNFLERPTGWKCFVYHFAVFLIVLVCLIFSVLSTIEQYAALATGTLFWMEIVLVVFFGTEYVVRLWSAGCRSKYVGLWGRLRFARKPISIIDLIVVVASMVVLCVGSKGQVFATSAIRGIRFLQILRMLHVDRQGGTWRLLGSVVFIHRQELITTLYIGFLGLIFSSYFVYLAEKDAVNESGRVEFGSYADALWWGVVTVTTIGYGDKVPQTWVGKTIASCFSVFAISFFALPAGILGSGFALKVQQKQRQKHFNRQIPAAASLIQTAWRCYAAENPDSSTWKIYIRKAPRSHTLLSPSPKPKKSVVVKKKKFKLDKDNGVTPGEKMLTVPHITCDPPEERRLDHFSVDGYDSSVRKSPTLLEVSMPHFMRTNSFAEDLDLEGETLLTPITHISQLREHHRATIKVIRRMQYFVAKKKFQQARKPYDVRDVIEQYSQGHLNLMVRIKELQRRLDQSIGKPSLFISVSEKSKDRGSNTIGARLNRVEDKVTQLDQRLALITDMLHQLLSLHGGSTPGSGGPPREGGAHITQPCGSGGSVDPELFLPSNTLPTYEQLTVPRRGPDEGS
CHO Tl ctr: counter-screen for KCNQ2 inhibitors: effect in parental CHO cells; shares compounds with KCNQ2 inh; thallium flux counter-screen; hits give low values; activity change, % at 10 µM; 1,000 compounds, 14% hits; AID 493029;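 further: 0% = vehicle negative controls with stimulus buffer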
KCNQ2 patch conf: confirmation of rat KCNQ2 potassium channel inhibitors; shares compounds with KCNQ2 inh; KCNQ2-expressing cells, automated patch clamp current; calls only at 10 µM; 550 compounds, 49% hits; AID 588531
Kir21 confirm: confirmation of mouse Kir2.1 potassium channel inhibitors; shares compounds with KCNQ2 enhance; Kir2.1-expressing cells, FluxOR thallium flux fluorescence; hits give low values; Tl flux remaining, % of negative control (hits give low values), % at 10 µM; 2,300 compounds, 41% hits;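 active means Primary-screen hit whose thallium flux fell at least 3 control SD below untreated wells in both duplicates, with normal baseline fluorescence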;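 further: 0% = blank wells without stimulus and 100% = stimulated no-compound controls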
HEK293 ctr: alters thallium flux in parental HEK293 cells, Kir2.1 counter-screen; FluxOR thallium flux fluorescence; 0% = unstimulated blank wells; 2,300 compounds, 19% hits; shares compounds with KCNQ2 enhance; FluxOR signal as % of negative control (100 = no effect), % at 10 µM;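 active means dye signal at least 3 control SD above or below untreated wells in both duplicates, raw fluorescence within 3, either direction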;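 further: percent is based on the flux ratio of peak minus minimum fluorescence over baseline F0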
CHO-K1 Tl ctr: parental CHO-K1 activity in KCNQ2 potentiator counter-screen; shares compounds with KCNQ2 enhance; parental CHO-K1 cells, FluxOR thallium flux fluorescence; zero = vehicle mean+3SD, 100% = vehicle-minus-blank window; activity increase over 3SD of controls, % at 10 µM; 1,200 compounds, 43% hits; AID 2282;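 active means signal rise of at least 3 SD above the untreated control mean, in both duplicate wells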;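 further: counter screen of KCNQ2 potentiator hits so any rise reflects channel-independent effects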
KCNQ1 pot spec: tests whether KCNQ2 potentiators also act on human KCNQ1; activation over 3SD threshold, % at 10 µM; shares compounds with KCNQ2 enhance; CHO KCNQ1 stable, FluxOR thallium flux fluorescence; beyond 3SD, as % of vehicle-control signal; 1,200 compounds, 28% hits;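 active means fluorescence ratio rise of at least 3 SD of vehicle wells above their mean, in both replicate wells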;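 further: 0% = vehicle mean plus 3 SD and 100% = vehicle minus unstimulated blank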
KCNQ2 pot conf: rat KCNQ2 channel potentiator confirmation; shares compounds with KCNQ2 enhance; CHO-KCNQ2 cells, FluxOR thallium flux fluorescence; potentiation, less the hit threshold, % at 10 µM; 1,200 compounds, 68% hits;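 active means fluorescence ratio rising 3 SD or more over the vehicle control mean in both replicates, plus primary screen hit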;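 further: peak minus minimum thallium fluorescence divided by baseline after K/Tl stimulus; 0% = vehicle mean plus 3 SD and 100% = vehicle minus unstimulated blank difference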
Kir21 spec: tests whether KCNQ2 potentiators also affect mouse Kir2.1; shares compounds with KCNQ2 enhance; HEK293 Kir2.1, FluxOR thallium flux fluorescence; activity over 3SD threshold, % at 10 µM; 1,200 compounds, 2% hits;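 active means fluorescence ratio rise of at least 3 SD above the vehicle-control mean, seen in both replicates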;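 further: 0% = vehicle mean plus 3 SD and 100% = vehicle minus no-stimulus blank window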
KCNQ2 W236L MoA: potentiates the retigabine-insensitive rat KCNQ2 W236L mutant channel; AID 2558; CHO KCNQ2-W236L, automated patch clamp current; 940 compounds, 10% hits; shares compounds with KCNQ2 enhance; current increase over 3SD of negative controls (%), hits give high values, % at 25 µM;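 active means current increase at least 3 SD of the untreated controls above them in both duplicate recordings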
* = called active by the depositor; i = inactive; · = not tested or not shown; + = active, no number. Only some compounds are listed: those with a hit (about 1.6% of all), similar ones and a draw of the others. Unless noted, how the calls were made is not given here.

SMILES	KCNQ2 inh	KCNQ2 enhance	Kir21 confirm	HEK293 ctr	others
COc1ccc(OCC(O)CN2CCc3ccccc3C2)cc1 (stereo not given)	i	0.26	·	·
CCCCCCCNC(=O)C1(CC2CC(c3cccc(Br)c3)=NO2)CCNCC1 (stereo not given)	-8.63*	-8.63	37.0%*	i	KCNQ2 inh conf=-41.5%*;KCNQ1 spec=-43.0%*;CHO Tl ctr=-45.0%*;KCNQ2 patch conf=+
CC(C)Oc1cccc(NC(=O)c2cnccc2C(F)(F)F)c1	i	0.34	·	·
NC(N)=N/N=C/c1ccc(OCc2ccc(Cl)cc2)cc1	-9.63*	-9.63	i	76.0%*	KCNQ2 inh conf=-37.0%*;KCNQ1 spec=i;CHO Tl ctr=i;KCNQ2 patch conf=+
Cc1noc(C)c1CSc1ncnc2sc(C)c(C)c12	i	1.15	·	·
CNC[C@H](Cc1ccccc1)NC[C@@H](Cc1cccc2ccccc12)NCCc1ccc(C)cc1	-8.44*	-8.44	14.0%*	i	KCNQ2 inh conf=i;KCNQ1 spec=i;CHO Tl ctr=i
Cc1ccc(S(=O)(=O)CC(=O)c2cc3cccc(C)c3oc2=O)cc1	i	1.43	·	·
Cc1ccc(S(=O)(=O)/C(C#N)=C/c2c(N3CCN(Cc4ccccc4)CC3)nc3ccccn3c2=O)cc1	i	·	·	·
COc1nc(NCCc2ccc(OC)c(OC)c2)nc(Nc2ccccc2)n1	i	·	·	·
c1ccc(CSc2nnnn2-c2cccc3ccccc23)nc1	i	·	66.5%*	i
COCCNC(=O)C(c1ccc(F)cc1)N(C(=O)CCC(=O)Nc1ccccn1)C1CCCCC1 (stereo not given)	i	0.58	·	·
Cc1ccccc1C(=O)NNC(=O)C(=O)Nc1cccc(Cl)c1C	i	14*	i	275.0%*	CHO-K1 Tl ctr=-6.5;KCNQ1 pot spec=-22.9;KCNQ2 pot conf=21.1*;Kir21 spec=-38.8;KCNQ2 W236L MoA=i
COc1ccc(CC(NC(C)=O)C(=O)NC2CCN(S(=O)(=O)c3ccc(NC(C)=O)cc3)CC2)c(OC)c1 (stereo not given)	i	·	·	·
Cc1ccc(C(=O)c2no[n+]([O-])c2C(=O)c2ccc(C)cc2)cc1	-9.7*	-9.7	70.5%*	62.5%*	KCNQ2 inh conf=-28.5%*;KCNQ1 spec=i;CHO Tl ctr=i;KCNQ2 patch conf=i;Kir21 spec=-62.1
COc1ccc(OCc2n(CC(=O)OC3CC(C)CCC3C(C)C)c3ccccc3[n+]2C)cc1 (stereo not given)	-7.41*	-7.41	15.5%*	i	KCNQ2 inh conf=-21.0%*;KCNQ1 spec=i;CHO Tl ctr=i;KCNQ2 patch conf=+
CCCCCC1(C)NC(=S)N(c2ccccc2)N1 (stereo not given)	i	·	·	·
O=C(COc1ccccc1)Nc1ccccc1N1CCCCC1	i	·	·	·
CCOC(=O)Cn1c(=N)n(CCOc2ccc(Br)cc2)c2ccccc21	i	·	36.0%*	i
CC(C)Oc1ccc(CNC(=O)CC(c2ccccc2)c2cc(Cl)ccc2O)cc1 (stereo not given)	i	14.7*	i	128.5%*	CHO-K1 Tl ctr=10.8*;KCNQ1 pot spec=17.7*;KCNQ2 pot conf=59.0*;Kir21 spec=-20.9;KCNQ2 W236L MoA=i
CC(C)[C@@H]1CC[C@@H](C)C[C@H]1OC(=O)C[n+]1cc(-c2ccc(Cl)cc2)n2c1CCCCC2	i	·	25.0%*	i
CCn1c(CNC(=O)c2cccc(C)c2)nnc1SCC(=O)Nc1nnc(C)s1	i	·	·	·
Fc1ccc(Nc2nnc(C(F)(F)F)s2)cc1Cl	i	7.2*	i	i	CHO-K1 Tl ctr=-4.1;KCNQ1 pot spec=75.6*;KCNQ2 pot conf=16.0*;Kir21 spec=-29.9;KCNQ2 W236L MoA=i
O=C(NCCOc1ccccc1)C(=O)c1c[nH]c2ccccc12	i	0.57	·	·
Cc1sc2nc(CN3CCOCC3)[nH]c(=S)c2c1C	i	19.5*	i	412.5%*	CHO-K1 Tl ctr=-13.2;KCNQ1 pot spec=-7.5;KCNQ2 pot conf=101.2*;Kir21 spec=-9.4;KCNQ2 W236L MoA=i
O=C1NCC(COc2ccc(Cl)cc2)O1 (stereo not given)	i	·	·	·
SMILES	KCNQ2 inh	KCNQ2 enhance	Kir21 confirm	HEK293 ctr	others
OC1CN=C2CCCc3c2n(c2ccc(Cl)cc32)C1 (stereo not given)	i	·	·	·
Cc1ncsc1C(=O)N1CCCC(C(=O)c2ccc3ccccc3c2)C1 (stereo not given)	i	0.95	·	·
CC(Oc1ccccc1)C(=O)N1CCN(c2ccc(N3CCCCC3)nn2)CC1 (stereo not given)	i	0.01	·	·
Cc1ccc(Nc2cc(C)nn2-c2nc(C)cc(C)n2)cc1	i	2.04	·	·
COCCn1c(SCC(=O)N2CCCc3ccccc32)nc2c(c1=O)SC(C)C2 (stereo not given)	i	·	·	·
COc1ccc(OC)c(NC(=O)CSc2nccn2Cc2ccco2)c1	i	·	·	·
COCCCN1CN(S(=O)(=O)c2ccc(C)cc2C)c2nc3ccccc3nc21	i	·	·	·
Cc1ccc(NC(=O)/C=C\C(=O)O)c([N+](=O)[O-])c1	i	·	·	·
COc1ccc(NC(=O)c2ccccc2NC(=O)c2ccccc2)cc1	i	0.15	·	·
COc1ccc(-n2ccnc2SCC(=O)NCc2ccc(F)cc2)c(OC)c1	i	0.24	·	·
CCN1CCN(C(=O)/C=C/c2ccc(C)o2)CC1	i	·	·	·
CC1CCN(C(=O)CSc2ccc(-c3ccc(F)cc3)nn2)CC1	i	1.13	·	·
